PubChem BioAssay (Tox21)
Records with an inconclusive call do not appear. The source made the active and inactive calls. Calls come from the whole dose curve; as a rule, active = well fitted activation curve with a large enough effect in the repeat runs; inconclusive = weak or mixed curves; inactive = flat fitted curve, though single readings scatter.

Assay: A CellTox Green Cytotoxicity Assay to monitor cytotoxicity in HEK293 cells - 40 hour (AID 1224871); note: nearly all actives have a fitted effect of over 45% in size
Conditions: CellTox Green fluorescence; series mostly up to 76.8 µM; cytotoxicity increase: at the top concentration
Description: National Center for Advancing Translational Sciences [NCATS]
NIH Chemical Genomics Center [NCGC]
U.S. Environmental Protection Agency [EPA]
National Institutes of Environmental Health Sciences [NIEHS]
National Toxicology Program [NTP]
Cell-based models are critical for drug discovery. Determining the natural cytotoxic effects resulting from test compounds is an essential research activity. A CellTox Green Cytotoxicity Assay to monitor cytotoxicity in real time of continues cell culture during 40 hours of the compound treatment was used to screen Tox21 10K library compounds in Hek293 cells. CellTox Green Cytotoxicity Assay is a nonlytic, homogeneous, biofluorescent method to measure cytotoxicity in cell culture after experimental manipulation. The assay system uses a proprietary asymmetric cyanine dye that is excluded from viable cells but preferentially stains the dead cell's DNA. […] Viable cells produce no appreciable increases in fluorescence. Therefore, the fluorescence signal produced by the binding interaction with dead cell DNA is proportional to cytotoxicity.
The mixture of Hek293 cell suspension and reagents were dispensed at 600cells/6 ul/well in 1536-well tissue culture treated black solid bottom plates using a Multidrop dispenser. After the assay plates were incubated at a 37 C/5% CO2 incubator for 5 hours, 23 nL of compounds dissolved in DMSO, positive and negative controls was transferred to the assay plate by a pintool work station. The plates were incubated at 37 C for 40 hours. The fluorescence intensity were measured at 0h, 8h, 16h, 24h, 32h and 40h time points using ViewLux plate reader during compound treatment.
% is set by controls: 0 for no effect and ±100 for the full control effect; potency is the fitted concentration of half-maximal effect.

Row | Structure (SMILES) | cytotoxicity increase | Potency
1 | CCC(CO)(CO)[N+](=O)[O-] | -6.81% (inactive) | 
2 | O=C1NC(=O)c2cccc3cccc1c23 | 1.3% (inactive) | 
3 | CNCc1ccc(NC(=O)c2c[nH]c3c2C(=O)CCC3)cc1 | -10.5% (inactive) | 
4 | CCCc1nc2c(C)cc(-c3nc4ccccc4n3C)cc2n1Cc1ccc(-c2ccccc2C(=O)O)cc1 | -3.32% [at 35.3 µM] (inactive) | 
5 | COc1ccc(/C=C/C(=O)c2ccc(OC)cc2OC)cc1 | -21.5% [at 35.3 µM] (inactive) | 
6 | O=S(=O)(O)CO | -9.8% (inactive) | 
7 | Cc1c(C2(c3cc(Br)c(O)c(Br)c3C)OS(=O)(=O)c3ccccc32)cc(Br)c(O)c1Br | -21% (inactive) | 
8 | CCCCCCCCCCCCCCCC(=O)OCC | 0.461% (inactive) | 
9 | Cc1ccc2c(c1)CCCN2 | -6.89% (inactive) | 
10 | C=CCOC(=O)COCCC(C)C | -17.9% (inactive) | 
11 | CC(CCc1ccc(O)cc1)NCCc1ccc(O)c(O)c1 (stereo not given) | -10.6% [at 35.3 µM] (inactive) | 
12 | COc1ccc(C2C(=O)c3ccccc3C2=O)cc1 | -4.86% [at 35.3 µM] (inactive) | 
13 | CC(=O)NNC(C)=O | -13.4% (inactive) | 
14 | CCOC(=O)Oc1ccc(CCNC(=O)[C@H](CCSC)NC(C)=O)cc1OC(=O)OCC | -2.16% [at 35.3 µM] (inactive) | 
15 | Nc1ccc(NC(=O)c2ccc(N)cc2)cc1 | -9.18% (inactive) | 
16 | O=C(C(=O)c1ccco1)c1ccco1 | 16.7% (inactive) | 
17 | CCCCCCCCCCCCCOC(=O)CCSCCC(=O)OCCCCCCCCCCCCC | 7.8% [at 15.8 µM] (inactive) | 
18 | COc1ccc(CCN(C)CCCN2CCc3cc(OC)c(OC)cc3CC2=O)cc1OC | 8.87% [at 35.3 µM] (inactive) | 
19 | C[C@H](CS)C(=O)N1CCC[C@H]1C(=O)O | 5.66% [at 35.3 µM] (inactive) | 
20 | O=CNNC=O | -6.73% (inactive) | 

Row | Structure (SMILES) | cytotoxicity increase | Potency
21 | O=C(O)c1cc(Cl)cc(Cl)c1O | -3.2% (inactive) | 
22 | CC(C)(C)C1(CCc2ccc(Cl)cc2)CO1 (stereo not given) | 28% (inactive) | 
23 | CO[C@@H]1[C@@H](OC)[C@H](C)[C@@](O)(CC(=O)O)O[C@H]1[C@H](C)[C@H]1O[C@@]2(CC[C@@](C)([C@H]3CC[C@@](C)([C@@H]4O[C@@H]([C@H]5O[C@](C)(O)[C@H](C)C[C@@H]5C)C[C@@H]4OC4C[C@H](OC)[C@@H](OC)[C@H](C)O4)O3)O2)C[C@H](O)[C@H]1C (stereo not given in full) |  | 4.77 µM (active)
24 | COC(=O)c1sccc1S(N)(=O)=O | -4.29% (inactive) | 
25 | O=C(O)CN1C(=O)c2cccc3cccc(c23)C1=O | 3.1% [at 35.3 µM] (inactive) | 
26 | FC(F)(F)C(F)(F)C(F)(F)C(F)(F)CCI | -7.37% [at 35.3 µM] (inactive) | 
27 | CCCCCCCCCCCCCCN(C)C | -34.7% [at 15.8 µM] (inactive) | 
28 | O=C(NC(Cc1cc(=O)[nH]c2ccccc12)C(=O)O)c1ccc(Cl)cc1 (stereo not given) | -9.35% [at 35.3 µM] (inactive) | 
29 | NC(=O)CCCCC(N)=O | -0.533% (inactive) | 
30 | O=C(O)/C=C/c1ccc(O)c(O)c1 | -8.5% (inactive) | 
31 | COc1cc(NS(=O)(=O)c2ccc(N)cc2)nc(C)n1 | -0.203% [at 35.3 µM] (inactive) | 
32 | ClC1=C(Cl)C1(Cl)Cl | -8.87% (inactive) | 
33 | CC(C)(O)CCc1ccccc1 | 18.3% (inactive) | 
34 | O=C(O)CNC(=O)c1ccccc1I | -14.6% [at 35.3 µM] (inactive) | 
35 | CCN(CC)C(=O)/C(C#N)=C/c1cc(O)c(O)c([N+](=O)[O-])c1 | 0.624% [at 35.3 µM] (inactive) | 
36 | CCN(CC)CCNC(=O)c1cc(Cl)c(N)cc1OC | 3.69% [at 35.3 µM] (inactive) | 
37 | O=C1[C@@H]2[C@H]3CC[C@H](C3)[C@@H]2C(=O)N1CCCCN1CCN(c2ncccn2)CC1 | -2.78% [at 35.3 µM] (inactive) | 
38 | COC(OC)OC | 7.08% (inactive) | 
39 | CC(=O)Oc1cccc(O)c1 | 4.27% [at 35.3 µM] (inactive) | 
40 | CC(C(=O)O)c1ccc(C(=O)c2cccs2)cc1 (stereo not given) | -0.555% [at 35.3 µM] (inactive) | 
